Experimental data: ChEMBL document CHEMBL3988442, “University of Dundee, Small-Polar-MMV Screening Library” (2021)

Molecular target: AMP-activated protein kinase, AMPK (Homo sapiens) (UniProt P54646+O43741+P54619+Q9UGJ0+Q9Y478+Q13131+Q9UGI9)
Assay: AMP-dependent Kinase enzyme assay. An in vitro enzyme assay that detects ADP turnover that is directly proportional to AMPK activity. This uses naive AMPK that is activated during the assay with MK-8722
Format: functional
Design: scale not given: direction of the effect not stated beside the values
Conditions: 30 µM

First: CC(C)c1ccccc1OCCNC(=O)N1CCC2(CC1)OCCO2
Second: CC(C)c1cc(N2CCC3(CCN(C)C3)C2)ncn1 (stereo not given)
The Percent Effect of the first is lower: -2.79% for the first, -2.38% for the second.

Compared with COc1ccc2ncn(Cc3ncc[nH]3)c(=O)c2c1, COc1ccc(F)cc1C(=O)C1CCCN(Cc2ccc(C)s2)C1 (stereo not given) is higher in Percent Effect: -1.95% for the first, 6.05% for the second.

First: Cc1cc(C)c2[nH]c(C)c(CC(=O)N(C)CCN(C)C)c2c1
Second: COc1ccc(Cl)cc1CN(C)C(=O)CN1C(=O)CCC1C (stereo not given)
The Percent Effect of the first is lower: 3.2% for the first, 6.65% for the second.

First: CC1CN(C)CCN1C(=O)Cc1cc(Cl)c2c(c1)OCCO2 (stereo not given)
Second: Cc1nc(CC(=O)N2CCCC(N(C)Cc3ccccc3)C2)cs1 (stereo not given)
The Percent Effect of the first is lower: 1.93% for the first, 6.8% for the second.

First: FC(F)(F)c1nc(C2CCNCC2)no1
Second: NC1(c2nc(C(F)(F)F)cc(=O)[nH]2)CCCC1
The Percent Effect of the first is higher: 5.73% for the first, -4.13% for the second.

First: Cc1nc(C(=O)N[C@H]2COC[C@@H]2N2CCCCC2)cs1
Second: O=C(N[C@H]1COC[C@@H]1N1CCCC1)c1csc(Cc2ccccc2)n1
The Percent Effect of the first is higher: 4.08% for the first, 4.04% for the second.

Going from CSc1nccc(N2CCC3(CCCN(CC4CC4)C3)C2)n1 (stereo not given) to O=C(c1nc(=O)[nH]c2ccccc12)N1CCCC2(CCNC2)C1 (stereo not given), the Percent Effect falls from 2.58% to 1.4%.

First: Cc1cc(NCCc2c[nH]cn2)nc(-c2cccnc2)n1
Second: Cn1cc(C2=CCN(CCCC(=O)Nc3ccc(C#N)cc3)CC2)cn1
The Percent Effect of the first is lower: 1.96% for the first, 7.78% for the second.

Compared with CCNC(=O)[C@@H]1CN(Cc2ccccc2)C[C@H]1C(=O)c1ccc(F)cc1, CNC(=O)[C@@H]1CN(Cc2ccccc2)C[C@H]1C(=O)c1ccc(F)cc1 is lower in Percent Effect: 15.1% for the first, 12% for the second.

Going from O=C(C1CCOCC1)N1C[C@H]2CC[C@@H]1CN(Cc1ccncc1)C2 to CCc1ccc(OCC(=O)N2CCN(CC)CC2)cc1, the Percent Effect falls from 0.59% to -0.678%.
